The campaign covered roughly 5,500 compounds. About 2,000 (36%) were called active. About 18% were inconclusive and are not listed. Cut-off read from the data, not from the text of the source: active = normalized growth mostly below about 0.91 (no sharp cut-off); inconclusive = no clear call, values can overlap the other calls; inactive = mostly above about 0.92. The list shows a part of the results.
Assay: chemical genetic growth profiling, strain panel (AID 1159580);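 note: tested at 20 µM; growth read once vehicle control cultures reached saturation at 30 °C; 1 = growth at the plate median or of vehicle wells; lower values mean less growth of the strain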
Conditions: S. cerevisiae deletion strains, growth OD
[1] = locus YAL013W, strain DEP1, active compounds read low
[2] = locus YAL040C, strain CLN3, active compounds read low
[3] = locus YDR363W, strain ESC2, active compounds read low
[4] = locus YER002W, strain NOP16, active compounds read low
[5] = locus YNL153C, strain GIM3, active compounds read low
[6] = locus YNL175C, strain NOP13, active compounds read low
[7] = locus YNL197C, strain WHI3, active compounds read low
[8] = locus YNL224C, strain SQS1, active compounds read low
[9] = locus YOR083W, strain WHI5 (second series), active compounds read low
[10] = locus YGR078C, strain PAC10, active compounds read low
[11] = locus YMR307W, strain GAS1, active compounds read low

Measured: normalized growth

N=c1ccn2c(n1)OC1C(O)[C@@H](CO)O[C@H]12 (stereo not given in full)
inactive: [1] 0.99 | [2] 1 | [3] 0.986 | [4] 1.01 | [5] 1.02 | [6] 1 | [7] 1 | [8] 1.03 | locus YNL322C, strain KRE1, active compounds read low 1 | [9] 1.03

CC(N)Cc1c[nH]c2ccc(OCc3cccs3)cc12 (stereo not given)
inactive: [1] 1 | [2] 1.02 | [3] 0.984 | [4] 1.02 | [10] 1.01 | locus YJR075W, strain HOC1, active compounds read low 1 | [11] 1.02 | [5] 1.02 | [6] 0.986 | [7] 1.01 | [8] 1.01 | [9] 0.981 | locus YPL055C, strain LGE1, active compounds read low 1 | locus YPL241C, strain CIN2, active compounds read low 1.01

CC(=O)Oc1c(-c2ccccc2)oc2c(CC=C(C)C)c3c(c(OC(C)=O)c2c1=O)C=CC(C)(C)O3
inactive: locus YAL021C, strain ccr4, active compounds read low 1.06 | locus YAL026C, strain drs2, active compounds read low 1.02 | locus YBL061C, strain skt5, active compounds read low 1 | locus YBR009C, strain hhf1, active compounds read low 1.09 | locus YBR021W, strain FUR4, active compounds read low 1.05 | locus YBR023C, strain chs3, active compounds read low 1.01 | locus YBR171W, strain sec66, active compounds read low 1.01 | locus YBR229C, strain ROT2, active compounds read low 0.923 | locus YBR231C, strain swc5, active compounds read low 1.02 | locus YBR279W, strain paf1, active compounds read low 0.995 | locus YCL011C, strain gbp2, active compounds read low 1.09 | locus YCL016C, strain dcc1, active compounds read low 1.05 | locus YCL029C, strain bik1, active compounds read low 1.01 | locus YCL061C, strain MRC1, active compounds read low 1.02 | locus YCL069W, strain vba3, active compounds read low 1.01 | locus YCR088W, strain abp1, active compounds read low 1.01 | locus YDL005C, strain med2, active compounds read low 1.01 | locus YDL035C, strain GPR1, active compounds read low 0.875 | locus YDL074C, strain BRE1, active compounds read low 0.93 | locus YDL101C, strain DUN1, active compounds read low 0.944 | locus YDL185W, strain tfp1, active compounds read low 1.07 | locus YDL192W, strain arf1, active compounds read low 1.01 | locus YDR001C, strain nth1, active compounds read low 1.01 | locus YDR069C, strain doa4, active compounds read low 1.01 | locus YDR137W, strain rgp1, active compounds read low 1.03 | locus YDR159W, strain sac3, active compounds read low 0.982 | locus YDR195W, strain ref2 0.986 | locus YDR297W, strain sur2, active compounds read low 1.04 | locus YDR318W, strain mcm21, active compounds read low 0.995 | locus YDR334W, strain swr1, active compounds read low 1 | locus YDR335W, strain msn5, active compounds read low 1.02 | locus YDR388W, active compounds read low 1.05 | locus YDR392W, strain spt3, active compounds read low 0.955 | locus YEL003W, strain gim4, active compounds read low 1.03 | locus YEL037C, strain rad23, active compounds read low 1.01 | locus YEL061C, strain CIN8 (second series), active compounds read low 1.01 | locus YER111C, strain swi4, active compounds read low 1 | locus YER155C, strain BEM2 (second series), active compounds read low 1.05 | locus YER155C, strain BEM2, active compounds read low 1 | locus YER167W, strain BCK2, active compounds read low 0.917 | locus YFR010W, strain ubp6, active compounds read low 1 | locus YGL078C, strain dbp3, active compounds read low 1.04 | locus YGL086W, strain mad1, active compounds read low 0.993 | locus YGL167C, strain pmr1, active compounds read low 0.993 | locus YGL173C, strain kem1, active compounds read low 0.998 | locus YGL227W, strain vid30, active compounds read low 1.01 | locus YGL240W, strain doc1, active compounds read low 1 | locus YGL253W, strain hxk2, active compounds read low 0.981 | [10] 0.898 | locus YGR135W, strain pre9, active compounds read low 1.1 | locus YHR013C, strain ard1, active compounds read low 0.989 | locus YHR027C, strain rpn1, active compounds read low 1.06 | locus YHR079C, strain IRE1 (second series), active compounds read low 1.06 | locus YHR142W, strain chs7, active compounds read low 1.03 | locus YIL125W, strain kgd1, active compounds read low 1.03 | locus YIR030C, strain dcg1, active compounds read low 1.06 | locus YJL092W, strain hpr5, active compounds read low 1.01 | locus YJL095W, strain BCK1, active compounds read low 0.926 | locus YJL115W, strain asf1, active compounds read low 1 | locus YJL129C, strain trk1, active compounds read low 1.02 | locus YJL134W, strain LCB3, active compounds read low 0.948 | locus YJL154C, strain vps35, active compounds read low 1.02 | locus YJL164C, strain tpk1, active compounds read low 1.03 | locus YJL166W, strain qcr8, active compounds read low 1.04 | locus YJL168C, strain set2, active compounds read low 1.03 | locus YJL187C, strain SWE1 (second series), active compounds read low 0.885 | locus YJL187C, strain SWE1, active compounds read low 1.05 | locus YKL009W, strain mrt4, active compounds read low 1.04 | locus YKL068W, active compounds read low 1.01 | locus YKL085W, strain MDH1 (second series), active compounds read low 1 | locus YKL085W, strain MDH1, active compounds read low 1 | locus YKL160W, strain elf1, active compounds read low 1 | locus YKR026C, strain gcn3, active compounds read low 1 | locus YLL001W, strain dnm1, active compounds read low 0.976 | locus YLR027C, strain aat2, active compounds read low 1.03 | locus YLR039C, strain RIC1, active compounds read low 0.891 | locus YLR102C, strain apc9, active compounds read low 1.06 | locus YLR221C, strain rsa3, active compounds read low 1.04 | locus YLR258W, strain gsy2, active compounds read low 1.03 | locus YLR262C, strain YPT6 (second series), active compounds read low 1.02 | locus YLR262C, strain YPT6, active compounds read low 0.874 | locus YLR268W, strain sec22, active compounds read low 1.05 | locus YLR320W, strain mms22, active compounds read low 0.999 | locus YLR330W, strain CHS5, active compounds read low 0.924 | locus YLR342W, strain FKS1, active compounds read low 1.05 | locus YLR357W, strain rsc2, active compounds read low 0.992 | locus YLR370C, strain arc18, active compounds read low 1.01 | locus YLR371W, strain rom2, active compounds read low 1.01 | locus YML120C, strain ndi1, active compounds read low 1.07 | locus YMR058W, strain fet3, active compounds read low 1.02 | locus YMR125W, strain sto1, active compounds read low 1.02 | locus YMR205C, strain PFK2, active compounds read low 1.01 | locus YMR223W, strain ubp8, active compounds read low 1.05 | locus YMR231W, strain pep5, active compounds read low 1 | [11] 0.818 | locus YNL067W, strain RPL9B, active compounds read low 0.988 | locus YNL071W, strain lat1, active compounds read low 1.02 | locus YNL209W, strain ssb2, active compounds read low 1.05 | locus YNL233W, strain BNI4, active compounds read low 0.915 | locus YNL248C, strain rpa49, active compounds read low 0.984 | locus YNL250W, strain rad50, active compounds read low 1.03 | locus YNL271C, strain bni1, active compounds read low 1.04 | locus YNL298W, strain CLA4, active compounds read low 1.04 | locus YNL307C, strain MCK1, active compounds read low 1.03 | locus YNL322C, strain KRE1 (second series), active compounds read low 1.05 | locus YNR049C, strain mso1, active compounds read low 1.01 | locus YNR052C, strain pop2, active compounds read low 1.07 | locus YOL012C, strain htz1 0.869 | locus YOR001W, strain rrp6, active compounds read low 1.01 | locus YOR069W, strain VPS5, active compounds read low 0.935 | locus YOR080W, strain dia2, active compounds read low 1.03 | locus YOR083W, strain WHI5, active compounds read low 1.06 | locus YOR106W, strain vam3, active compounds read low 1.08 | locus YOR184W, strain ser1, active compounds read low 1.07 | locus YOR265W, strain rbl2, active compounds read low 1.05 | locus YOR270C, strain vph1, active compounds read low 0.972 | locus YOR290C, strain snf2, active compounds read low 1.03 | locus YOR316C, strain cot1, active compounds read low 1.07 | locus YPL051W, strain arl3, active compounds read low 0.976 | locus YPL078C, strain atp4, active compounds read low 1.03 | locus YPL106C, strain sse1, active compounds read low 1.02 | locus YPR119W, strain clb2, active compounds read low 1.05 | locus YPR167C, strain met16, active compounds read low 1 | strain wtn01, active compounds read low 1.03
active: locus YAL030W, strain snc1, active compounds read low 1.09 [resistant] | locus YDL040C, strain nat1, active compounds read low 1.09 [resistant] | locus YDR101C, strain arx1, active compounds read low 1.09 [resistant] | locus YDR162C, strain NBP2, active compounds read low 0.828 | locus YDR502C, strain sam2, active compounds read low 1.11 [resistant] | locus YER015W, strain faa2, active compounds read low 1.08 [resistant] | locus YER016W, strain bim1, active compounds read low 1.1 [resistant] | locus YER110C, active compounds read low 1.11 [resistant] | locus YGL248W, strain PDE1, active compounds read low 0.845 | locus YGR252W, strain gcn5, active compounds read low 1.59 [resistant] | locus YHR094C, strain hxt1, active compounds read low 1.16 [resistant] | locus YHR129C, strain ARP1, active compounds read low 0.881 | locus YHR200W, strain rpn10, active compounds read low 1.09 [resistant] | locus YIL066C, strain RNR3, active compounds read low 0.788 | locus YIL073C, strain SPO22, active compounds read low 0.586 | locus YJL095W, strain BCK1 (second series), active compounds read low 1.09 [resistant] | locus YKL190W, strain CNB1, active compounds read low 0.906 | locus YKR001C, strain vps1, active compounds read low 1.21 [resistant] | locus YKR091W, strain srl3, active compounds read low 1.14 [resistant] | locus YLL026W, active compounds read low 1.07 [resistant] | locus YLL041C, strain sdh2, active compounds read low 1.09 [resistant] | locus YLR058C, strain SHM2, active compounds read low 0.891 | locus YLR384C, strain iki3, active compounds read low 1.1 [resistant] | locus YLR418C, strain cdc73, active compounds read low 1.17 [resistant] | locus YML016C, strain PPZ1, active compounds read low 0.874 | locus YML032C, strain rad52, active compounds read low 1.14 [resistant] | locus YML124C, strain tub3, active compounds read low 1.07 [resistant] | locus YMR078C, strain ctf18, active compounds read low 1.14 [resistant] | locus YMR129W, active compounds read low 1.12 [resistant] | locus YOL147C, strain pex11, active compounds read low 1.09 [resistant] | locus YOR061W, strain CKA2, active compounds read low 0.782 | locus YOR070C, strain gyp1, active compounds read low 1.16 [resistant] | locus YOR136W, strain idh2, active compounds read low 1.11 [resistant] | locus YOR144C, strain elg1, active compounds read low 1.08 [resistant] | locus YPL240C, strain hsp82, active compounds read low 1.1 [resistant] | locus YPR141C, strain kar3, active compounds read low 1.09 [resistant] | locus YPR163C, strain tif3, active compounds read low 1.14 [resistant]

— PubChem BioAssay AID1159580 (chemical genetic matrix, 2015)
